Eight molecules from PubChem BioAssay (Tox21) can be followed below.

The nature of test [1]: qHTS assay to identify small molecule agonists of the sonic hedgehog signaling (Shh) pathway (AID 1259368; calls by dose curve;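 also: NIH/3T3-derived 3T3Gli1-Luc cells carrying a stable Gli1-driven firefly luciferase reporter; series mostly up to about 92 µM; nearly all actives have a fitted effect of over 15% in size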). Put shortly: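 Cells of a mouse NIH/3T3 clone stably expressing luciferase under the Gli1 transcriptional response element are exposed to test chemicals for 24 hr at 37 C. Pathway activation is detected as a rise in luminescence.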
In general terms: In qHTS, concentration-response curves come from the screen itself.

A short description of test [2]: qHTS assay to identify small molecule antagonists of the sonic hedgehog signaling (Shh) pathway (AID 1259369; calls by dose curve; also: nearly all actives have a fitted effect of over 45% in size; also: potency is read from the fitted curve at half-maximal effect). Put shortly: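 Cells are plated and held 4hr at 37 C, compounds (DMSO) are pinned in, conditioned medium is added to stimulate the pathway, and after 24hr luciferase reagent is added for 30min before luminescence is read.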
For test [3], the target named is Estrogen receptor beta (Homo sapiens) (UniProt Q92731). Put plainly: qHTS assay to identify small molecule agonists of the estrogen receptor beta (ER-beta) signaling pathway (AID 1259377; active = well fitted activation curve with a large enough effect in the signal ratio in the repeat runs, not every such curve was filed as active; the % refers to the signal ratio). Put shortly:
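Beta-lactamase reporter readout: fluorescence of LiveBLAzer B/G FRET substrate after 2 h at room temperature, following 16 h compound treatment of ER-beta-UAS-bla HEK293T cells at 37C in 2% charcoal-stripped FBS medium.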

The target is the same in test [4]. In words: qHTS assay to identify small molecule antagonists of the estrogen receptor beta (ER-beta) signaling pathway (AID 1259378; active = well fitted inhibition curve with a large enough effect in the signal ratio in the repeat runs, not every such curve was filed as active; the % refers to the signal ratio; also: potency is read from the fitted curve at half-maximal effect). Put shortly:
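ER-beta-UAS-bla HEK293T cells in 2% charcoal-stripped FBS medium treated with compound plus 1nM final 17-beta-estradiol for 16 hr at 37C. Beta-lactamase reporter read by FRET substrate fluorescence after 2 hours at room temperature.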

Test [5] in a line: qHTS assay to identify small molecule agonists of the androgen receptor (AR) signaling pathway in the presence of an antagonist - cell viability counter screen (AID 1259379). Also: nearly all actives have a fitted effect of over 25% in size. Also: potency is read from the fitted curve at half-maximal effect.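 As to activity change, negative = cytotoxicity: MDA-kb2 human breast cancer cells carrying an MMTV luciferase reporter; series mostly up to about 92 µM.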 Put shortly:
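Cytotoxicity is assessed by CellTiter-Fluor in MDA-kb2 cells carrying an MMTV-driven luciferase reporter. Cells receive 3.0uM nilutamide plus compounds at 15 concentrations and incubate 16 hr at 37C without CO2 before fluorescence reading.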

Test [6] can be described thus: qHTS assay to identify small molecule antagonists of the estrogen receptor beta (ER-beta) signaling pathway - cell viability counter screen (AID 1259382). Also: series mostly up to about 92 µM; nearly all actives have a fitted effect of over 55% in size. Put shortly: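 Cytotoxicity counter screen multiplexed with the beta-lactamase antagonist assay: GripTite HEK293T ER-beta-bla cells were treated 16 hr with test chemicals in the presence of 1nM 17-beta-estradiol, and viability was measured by CellTiter-Glo.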

Test [7] is described as follows: qHTS assay to identify small molecule agonists or antagonists of the thyroid stimulating hormone receptor (TSHR) signaling pathway - wild type cell line counter screen (AID 1259384; calls by dose curve). Put shortly:
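Wild-type Hek293 cells, 800/well, 18 h at 37C, then compound with Ro20-1724 for 30 min RT. cAMP by HTRF (cAMP-d2/anti-cAMP cryptate), 1 h RT, fluorescence read. 15 concentrations, triplicates.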

Test [8] is described as follows: qHTS assay to identify small molecule antagonists of the progesterone receptor (PR) signaling pathway - cell viability counter screen (AID 1346798). Also: series mostly up to about 92 µM; nearly all actives have a fitted effect of over 50% in size. Put shortly:
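Luminescence readout (CellTiter-Glo, 30 min, RT) of viability in PR-UAS-bla HEK293T cells exposed to compound and R5020 agonist for 16 hr at 37C, 5% CO2; run in the same wells as the beta-lactamase reporter read.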

Test [9] can be described thus: qHTS assay to identify small molecule antagonists of the TGF-beta/Smad signaling pathway - cell viability counter screen (AID 1346824). Also: nearly all actives have a fitted effect of over 50% in size. Put shortly:
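SBE-bla HEK 293T cells, incubated overnight, then compound plus 0.25 ng/mL TGF-beta1 (stock added) for 5 hr at 37 C. Viability was read in the same wells by CellTiter-Glo luminescence after 30 min at room temperature.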

Test [10] is described as follows: qHTS assay to identify small molecule agonists of the TGF-beta/Smad signaling pathway - cell viability counter screen (AID 1346829). Also: top concentration of the series differs between compounds; nearly all actives have a fitted effect of over 45% in size. Put shortly: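 Compound-treated SBE-bla HEK 293T cells (5 hr, 37 C) were assessed for viability with CellTiter-Glo in parallel with the reporter read.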
Test [11] in a line: qHTS assay to identify small molecule agonists of the TGF-beta/Smad signaling pathway (AID 1346859; active = well fitted activation curve with a large enough effect in the signal ratio in the repeat runs, not every such curve was filed as active; the % refers to the signal ratio; also: series mostly up to about 77 µM). Put shortly:
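Read-out: fluorescence at 460 and 530 nm (405 nm excitation) after a 2 hr room-temperature incubation with beta-lactamase FRET substrate. SBE-bla HEK 293T cells had been treated with test compounds for 5 hr at 37 C.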

The target in test [12] is Thyrotropin-releasing hormone receptor (Homo sapiens) (UniProt P34981). Put plainly: qHTS assay to identify small molecule antagonists of the thyrotropin-releasing hormone receptor (TRHR) signaling pathway (AID 1346877; active = well fitted inhibition curve with a large enough effect in the repeat runs, not every such curve was filed as active; also: series mostly up to about 51 µM). Put shortly: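 Antagonism is measured as suppression of the calcium response to 1 nM TRH in TRHR-HEK293 cells that have been dye-loaded for 2 h at 37 °C after overnight plating. Each compound is tested at 15 concentrations in triplicate.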

The target of test [13] is Estrogen receptor (Homo sapiens) (UniProt P03372). In words: qHTS assay to identify small molecule agonists of the estrogen receptor alpha (ER-alpha) signaling pathway in the presence of an antagonist (AID 1259383; calls by dose curve; also: top concentration of the series differs between compounds; nearly all actives have a fitted effect of over 15% in size). Put shortly: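 Agonist-mode confirmation in the presence of the ER antagonist ICI-182,780 at 10.0nM final. Breast-derived VM7Luc4E2 reporter cells were exposed to compounds for 22hr, and ERE-driven luciferase was quantified by luminescence.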

In test [14] the target is Thyrotropin receptor (Homo sapiens) (UniProt P16473). In words: qHTS assay to identify small molecule antagonists of the thyroid stimulating hormone receptor (TSHR) signaling pathway (AID 1259385; calls by dose curve; also: nearly all actives have a fitted effect of over 20% in size). Put shortly: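 TSHR-HEK293 cells (800/well) plated 18 h, then compounds with Ro20-1724 and TSH at 1.5 ng/mL final, 30 min at room temperature. cAMP quantified by HTRF (cAMP-d2/anti-cAMP-cryptate, 1 h); 15 concentrations in triplicate.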

The nature of test [15]: qHTS assay to identify small molecule agonists of the estrogen receptor alpha (ER-alpha) signaling pathway in the presence of an antagonist - cell viability counter screen (AID 1259386).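 Also: cells exposed to compounds for 22 h at 37 °C before the viability read; nearly all actives have a fitted effect of over 30% in size.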 Also: potency is read from the fitted curve at half-maximal effect. As to activity change, negative = cytotoxicity: series mostly up to about 92 µM. Put shortly:
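Cytotoxicity was measured in parallel with the ERE-luciferase agonist screen, in the same wells. The cells were VM7Luc4E2, which endogenously express ER-alpha, and treatment was with compounds plus 10.0nM ICI-182,780 for 22hr.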

The target in test [16] is Progesterone receptor (Homo sapiens) (UniProt P06401). Put plainly: qHTS assay to identify small molecule agonists of the progesterone receptor (PR) signaling pathway (AID 1346784; calls by dose curve; also: nearly all actives have a fitted effect of over 30% in size; also: potency is read from the fitted curve at half-maximal effect). Put shortly:
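HEK 293T PR-UAS-bla reporter cells, 2% charcoal-stripped FBS; 6 hr settle at 37C/5% CO2, compound (DMSO) 16 hr, LiveBLAzer B/G FRET substrate 2 hr RT, fluorescence intensity read.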

The nature of test [17]: qHTS assay to identify small molecule agonists of the estrogen receptor beta (ER-beta) signaling pathway - cell viability counter screen (AID 1259380). Also: nearly all actives have a fitted effect of over 30% in size. Put shortly: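 Cytotoxicity is measured in parallel with the reporter screen: after 16 hr compound exposure at 37C and a 2 hr LiveBLAzer step, CellTiter-Glo is added to the same ER-beta-UAS-bla HEK293T wells and luminescence read after 30 min.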

For test [18], the target named is Progesterone receptor (Homo sapiens) (UniProt P06401). Put plainly: qHTS assay to identify small molecule antagonists of the progesterone receptor (PR) signaling pathway (AID 1346795; active = well fitted inhibition curve with a large enough effect in the signal ratio in the repeat runs, not every such curve was filed as active; the % refers to the signal ratio). Put shortly:
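Beta-lactamase reporter, HEK293T PR-UAS-bla line; 2% charcoal-stripped FBS; 6 hr pre-incubation, 37C/5% CO2. Compound + R5020 1 nM final, 16 hr. LiveBLAzer B/G FRET substrate, 2 hr RT; fluorescence intensity read.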

A short description of test [19]: qHTS assay to identify small molecule agonists of the progesterone receptor (PR) signaling pathway - cell viability counter screen (AID 1346799; calls by dose curve; also: nearly all actives have a fitted effect of over 45% in size). Put shortly:
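HEK293T PR-UAS-bla, 3,000 cells/well, 2% charcoal-stripped FBS; 6 h settle, compound 16 h at 37C/5% CO2; LiveBLAzer 2 h RT, then CellTiter-Glo 30 min RT, luminescence read.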

Test [20] addresses Androgen receptor (Homo sapiens) (UniProt P10275). In words: qHTS assay to identify small molecule agonists of the androgen receptor (AR) signaling pathway in the presence of an antagonist (AID 1259381; calls by dose curve; also: nearly all actives have a fitted effect of over 15% in size). Put shortly:
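Agonist-mode confirmation screen: human MDA-kb2 cells stably expressing luciferase under an MMTV promoter bearing AR and GR response elements, co-treated with 3.0uM nilutamide (final). Luminescence measured after 16hr compound incubation.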

A number with no mark means an inactive call. Results filed as inconclusive are left out. The source made the active and inactive calls. Unless noted, calls follow the shape of the dose curve; as a rule, active = well fitted curve in the direction sought with a large enough effect in the repeat runs; inconclusive = weak or mixed curves; inactive = no such curve, though single readings can be large; an effect the other way counts as inactive or inconclusive.
% is scaled to controls: 0 for no effect and ±100 for the full control effect.

Sequence of Progesterone receptor (Homo sapiens) (P06401 whole entry, looked up): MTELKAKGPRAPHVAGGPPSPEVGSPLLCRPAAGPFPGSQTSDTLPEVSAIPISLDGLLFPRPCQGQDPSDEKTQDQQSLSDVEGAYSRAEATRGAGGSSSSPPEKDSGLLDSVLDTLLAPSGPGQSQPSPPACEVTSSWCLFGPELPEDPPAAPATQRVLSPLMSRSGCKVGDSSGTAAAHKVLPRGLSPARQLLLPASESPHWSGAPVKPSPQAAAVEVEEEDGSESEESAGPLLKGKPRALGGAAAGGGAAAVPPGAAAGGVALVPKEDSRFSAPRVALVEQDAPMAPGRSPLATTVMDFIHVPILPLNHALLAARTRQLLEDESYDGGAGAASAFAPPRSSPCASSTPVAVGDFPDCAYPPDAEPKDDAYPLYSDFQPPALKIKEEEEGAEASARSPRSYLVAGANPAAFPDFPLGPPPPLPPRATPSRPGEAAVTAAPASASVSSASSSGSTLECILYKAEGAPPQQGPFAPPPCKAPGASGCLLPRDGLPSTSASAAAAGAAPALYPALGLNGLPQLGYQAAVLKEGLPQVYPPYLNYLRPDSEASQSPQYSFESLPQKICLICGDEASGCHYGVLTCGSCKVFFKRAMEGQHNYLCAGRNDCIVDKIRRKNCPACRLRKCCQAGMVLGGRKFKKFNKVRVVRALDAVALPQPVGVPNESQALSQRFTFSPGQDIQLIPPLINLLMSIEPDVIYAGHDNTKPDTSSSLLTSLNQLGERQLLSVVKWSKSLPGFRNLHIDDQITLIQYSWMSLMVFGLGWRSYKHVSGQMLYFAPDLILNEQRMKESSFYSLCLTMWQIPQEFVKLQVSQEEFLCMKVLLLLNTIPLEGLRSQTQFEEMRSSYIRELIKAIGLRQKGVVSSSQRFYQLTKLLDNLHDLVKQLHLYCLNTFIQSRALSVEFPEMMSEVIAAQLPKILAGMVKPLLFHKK
Sequence of Estrogen receptor (Homo sapiens) (P03372 whole entry, looked up): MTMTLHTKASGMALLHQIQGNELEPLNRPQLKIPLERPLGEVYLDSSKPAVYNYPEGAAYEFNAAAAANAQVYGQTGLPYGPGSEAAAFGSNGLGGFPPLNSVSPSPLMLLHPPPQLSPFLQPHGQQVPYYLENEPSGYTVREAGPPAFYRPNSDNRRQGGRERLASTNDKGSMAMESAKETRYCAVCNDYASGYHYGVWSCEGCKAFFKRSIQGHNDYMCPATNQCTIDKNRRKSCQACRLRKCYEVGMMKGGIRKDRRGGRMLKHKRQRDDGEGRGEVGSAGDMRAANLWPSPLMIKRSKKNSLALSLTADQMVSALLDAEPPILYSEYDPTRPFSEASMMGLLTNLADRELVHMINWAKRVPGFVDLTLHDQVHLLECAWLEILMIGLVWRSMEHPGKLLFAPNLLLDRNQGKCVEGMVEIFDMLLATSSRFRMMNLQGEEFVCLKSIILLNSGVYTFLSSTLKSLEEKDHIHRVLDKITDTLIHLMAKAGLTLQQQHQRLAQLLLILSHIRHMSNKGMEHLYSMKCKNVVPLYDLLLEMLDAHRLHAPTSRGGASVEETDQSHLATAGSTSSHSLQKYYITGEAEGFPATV
Sequence of Estrogen receptor beta (Homo sapiens) (Q92731 whole entry, looked up): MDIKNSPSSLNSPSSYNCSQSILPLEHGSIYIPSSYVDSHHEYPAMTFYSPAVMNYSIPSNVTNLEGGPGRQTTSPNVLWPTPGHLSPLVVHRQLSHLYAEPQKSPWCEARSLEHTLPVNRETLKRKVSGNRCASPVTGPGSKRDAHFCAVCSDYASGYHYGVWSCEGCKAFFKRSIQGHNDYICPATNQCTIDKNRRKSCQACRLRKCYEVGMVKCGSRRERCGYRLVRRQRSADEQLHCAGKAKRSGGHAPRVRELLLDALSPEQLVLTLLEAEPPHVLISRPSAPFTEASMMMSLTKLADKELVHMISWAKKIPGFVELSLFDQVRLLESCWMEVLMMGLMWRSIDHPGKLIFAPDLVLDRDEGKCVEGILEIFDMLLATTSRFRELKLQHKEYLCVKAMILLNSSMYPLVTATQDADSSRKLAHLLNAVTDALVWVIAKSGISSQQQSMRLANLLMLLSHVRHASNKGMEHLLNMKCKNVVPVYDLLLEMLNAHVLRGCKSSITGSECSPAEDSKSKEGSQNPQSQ
Sequence of Thyrotropin receptor (Homo sapiens) (P16473 whole entry, looked up): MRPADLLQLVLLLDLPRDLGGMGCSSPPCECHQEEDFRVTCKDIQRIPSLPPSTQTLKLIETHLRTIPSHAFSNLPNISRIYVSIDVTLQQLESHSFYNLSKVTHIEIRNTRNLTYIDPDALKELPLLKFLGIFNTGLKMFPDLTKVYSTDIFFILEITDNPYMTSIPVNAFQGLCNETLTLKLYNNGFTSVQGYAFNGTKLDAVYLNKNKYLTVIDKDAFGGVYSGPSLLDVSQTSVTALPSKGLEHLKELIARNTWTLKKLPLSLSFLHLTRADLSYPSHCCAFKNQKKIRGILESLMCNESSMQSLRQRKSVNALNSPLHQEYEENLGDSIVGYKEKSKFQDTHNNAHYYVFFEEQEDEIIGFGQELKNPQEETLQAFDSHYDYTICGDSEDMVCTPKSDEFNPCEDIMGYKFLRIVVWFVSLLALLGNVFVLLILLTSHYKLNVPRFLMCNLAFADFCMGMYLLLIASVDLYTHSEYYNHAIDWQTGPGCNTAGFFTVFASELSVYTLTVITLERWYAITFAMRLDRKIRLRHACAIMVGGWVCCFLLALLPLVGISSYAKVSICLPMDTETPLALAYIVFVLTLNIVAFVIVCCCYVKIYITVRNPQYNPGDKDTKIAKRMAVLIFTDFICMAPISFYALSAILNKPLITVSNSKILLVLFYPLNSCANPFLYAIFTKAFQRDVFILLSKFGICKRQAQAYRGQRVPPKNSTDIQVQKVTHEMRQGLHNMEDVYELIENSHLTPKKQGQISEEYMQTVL
Sequence of Thyrotropin-releasing hormone receptor (Homo sapiens) (P34981 whole entry, looked up): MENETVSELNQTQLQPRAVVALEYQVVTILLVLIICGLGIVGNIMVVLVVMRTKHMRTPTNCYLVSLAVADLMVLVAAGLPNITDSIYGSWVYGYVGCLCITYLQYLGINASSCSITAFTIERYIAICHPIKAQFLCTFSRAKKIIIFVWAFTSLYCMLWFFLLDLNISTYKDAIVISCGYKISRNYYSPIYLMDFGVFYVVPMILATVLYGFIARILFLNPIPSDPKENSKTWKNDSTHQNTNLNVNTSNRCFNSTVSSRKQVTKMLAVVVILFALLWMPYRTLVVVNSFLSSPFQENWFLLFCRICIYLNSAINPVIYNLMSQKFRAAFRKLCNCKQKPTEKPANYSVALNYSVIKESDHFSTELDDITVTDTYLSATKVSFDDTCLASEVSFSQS
Sequence of Androgen receptor (Homo sapiens) (P10275 whole entry, looked up): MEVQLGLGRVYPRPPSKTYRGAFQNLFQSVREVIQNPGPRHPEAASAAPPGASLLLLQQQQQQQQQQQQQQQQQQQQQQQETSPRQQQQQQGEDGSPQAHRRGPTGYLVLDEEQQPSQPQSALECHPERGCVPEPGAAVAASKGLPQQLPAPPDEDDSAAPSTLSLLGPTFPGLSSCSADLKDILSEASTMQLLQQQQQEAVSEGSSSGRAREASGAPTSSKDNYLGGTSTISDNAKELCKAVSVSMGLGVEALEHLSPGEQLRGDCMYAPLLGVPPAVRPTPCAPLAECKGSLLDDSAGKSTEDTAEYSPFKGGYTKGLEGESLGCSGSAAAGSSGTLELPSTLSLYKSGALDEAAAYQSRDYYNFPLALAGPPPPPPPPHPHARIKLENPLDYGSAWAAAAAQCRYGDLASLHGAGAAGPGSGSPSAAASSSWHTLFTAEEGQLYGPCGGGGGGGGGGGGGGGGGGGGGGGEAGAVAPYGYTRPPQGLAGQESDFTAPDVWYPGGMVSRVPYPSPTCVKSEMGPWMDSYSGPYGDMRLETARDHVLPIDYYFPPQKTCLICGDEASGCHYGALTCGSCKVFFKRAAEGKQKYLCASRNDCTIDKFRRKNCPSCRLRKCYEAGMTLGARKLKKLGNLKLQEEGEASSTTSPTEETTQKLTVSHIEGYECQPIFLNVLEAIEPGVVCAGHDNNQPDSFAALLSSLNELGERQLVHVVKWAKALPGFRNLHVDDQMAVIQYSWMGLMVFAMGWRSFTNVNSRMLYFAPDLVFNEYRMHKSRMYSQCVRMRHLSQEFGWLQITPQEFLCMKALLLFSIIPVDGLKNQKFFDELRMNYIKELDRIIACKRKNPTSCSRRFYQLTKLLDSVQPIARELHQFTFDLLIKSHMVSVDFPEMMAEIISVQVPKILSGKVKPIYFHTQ

In the case of `CCCCN(CCCC)CCCOC(=O)c1ccc(N)cc1`, the Potency entry in test [1], in test [2], in test [3], in [4], in test [5] and in test [6] was “inactive” each time. For the same molecule, the Potency entry in test [8] is “inactive”. The outcome in test [7], in test [9], in test [10], in test [11] and in test [12] was inactive.

Consider `CCNC(=O)N1CCN(CCCC(c2ccc(F)cc2)c2ccc(F)cc2)CC1`, for which the Potency entry in test [1], in test [3], in [6], in test [13], in test [14] and in test [16] was “inactive” in each case. In addition, in test [8], the Potency entry is “inactive”. In addition, the Potency was 3.35 µM (active) in [2], 21.1 µM (active) in [4], 26.6 µM (active) in test [5] and 23.7 µM (active) in [15]. Also, the call in test [7], in test [10], in test [11] and in [12] was inactive.

In the case of `C=CCCCCCCCCCCCCCCCC`, the activity change in [1] was 0.635% [at 8.39 µM, stronger effect = higher value]. Further, the activity change, negative = inhibition in [2] was 12.7% [at 8.39 µM]; in test [14], -0.238% [at 8.39 µM]; in test [18] it was 15.4% [at 8.39 µM]. Moreover, the activation in test [3] is -1.08% [at 8.39 µM]; in [13], -0.131% [at 8.39 µM]; in test [11], 2.93% [at 6.97 µM]. In addition, in [4], the activity, negative = inhibition was 3.67% [at 8.39 µM]. The activity change, negative = cytotoxicity in test [5] is 0.762% [at 8.39 µM]; in test [17], 5.49% [at 8.39 µM]; in [6] it was -0.694% [at 8.39 µM]; in test [15], -0.26% [at 8.39 µM]; in [8], 4.23% [at 8.39 µM]; in test [19], 14.5% [at 8.39 µM]. Moreover, the activity change, negative = cytotoxicity in [10] was 3.28% [at 6.97 µM]. Further, the cAMP activity change in test [7] was -0.74% [at 8.39 µM]. In test [16], the Potency is 0.733 µM (active). Further, in [9], the viability change, negative = cytotoxic is 2.26% [at 6.97 µM].

As for `COC(=O)Nc1nc2ccc(C(=O)c3cccs3)cc2[nH]1`, the Potency entry in test [1], in test [3], in [4], in test [5], in test [6] and in [14] was “inactive” each time. The Potency entry in test [15] and in test [16] was “inactive” each time. The Potency in test [2] is 0.335 µM (active). Besides, the call in test [7], in [9], in test [10] and in test [11] was inactive.

Take `CC(CCO)CCc1ccccc1` (configuration not stated): the Potency entry in test [1], in test [2], in test [3], in test [4], in [5] and in [17] was “inactive” in each case. Also, the Potency result in test [6], in test [13], in [14], in test [15], in test [16] and in test [18] was “inactive” each time. For the same molecule, the Potency entry in test [8] and in test [19] was “inactive” in each case. Also, the outcome in test [7], in [9], in test [10] and in [11] was inactive.

Take `O=C(Nc1ccccc1)Nc1ccccc1`: the Potency result in test [1], in test [2], in test [3], in test [4], in test [5] and in test [6] was “inactive” throughout. Also, the Potency entry in [13], in [15], in test [16], in [8] and in [19] was “inactive” in each case. The call in test [9], in [10], in [11] and in test [12] was inactive.

As to `Cc1ccc(/C=N/n2c(-c3ccccc3)csc2=S)cc1`, the Potency entry in test [1], in [2], in test [3], in test [5], in [6] and in test [14] was “inactive” each time. The Potency result in test [15] and in test [16] was “inactive” throughout. Besides, the Potency in test [4] was 7.5 µM (active). The result in test [7], in test [11] and in test [12] was inactive.

For `C=CC(=C)CCCC(C)(C)OC(C)=O`, the Potency entry in test [1], in test [2], in [3], in [4], in test [5] and in test [17] was “inactive” each time. Moreover, the Potency result in test [20], in [6], in test [14], in test [15], in test [16] and in test [18] was “inactive” each time. Further, the Potency result in test [8] and in test [19] was “inactive” each time. The outcome in test [7], in [9], in [10], in [11] and in test [12] was inactive.
